About 1,500 (3.8%) of roughly 39,000 compounds were called active. For the sample, actives were picked, then their nearest neighbours and some compounds at random.

For the experiment, the system named is HSkMC (human skeletal muscle cells). Briefly: cytotoxicity call (relative viability < 0.9). To be noted: 10 µM.
For `C[C@@H]1CN([C@@H](C)CO)C(=O)c2cc(NC(=O)Cc3ccccc3)ccc2O[C@@H](C)CCCCO[C@@H]1CN(C)C(=O)Nc1ccccc1`, the cytotoxicity call is “inactive”.

Take `COc1ccc(S(=O)(=O)N2C[C@H](O)COC[C@H]3O[C@H](CC(=O)NCCCN4CCOCC4)CC[C@@H]32)cc1`: the cytotoxicity call was “inactive”.

In the case of `COc1ccc(NC(=O)N(C)C[C@H]2OCCCC[C@@H](C)Oc3ccc(NS(=O)(=O)c4ccc(Cl)cc4)cc3C(=O)N([C@@H](C)CO)C[C@H]2C)cc1`, the cytotoxicity call was “inactive”.

Consider `CC(C)NC(=O)N(C)C[C@H]1Oc2cc(-c3ccccc3F)ccc2S(=O)(=O)N([C@H](C)CO)C[C@H]1C`, for which the cytotoxicity call was “inactive”.

Turning to `C[C@@H]1CCCCO[C@H](CN(C)C(=O)c2ccccc2)[C@H](C)CN([C@H](C)CO)C(=O)c2cc(NS(=O)(=O)c3ccc(Cl)cc3)ccc2O1`, the cytotoxicity call was “inactive”.

Turning to `C=CCN(Cc1ccccc1)C(=O)[C@@H]1N(CCOCCO)C(=O)[C@@H]2[C@H](C(=O)O)[C@@H]3C=C[C@@]21O3`, the cytotoxicity call is “inactive”.

Regarding `CC(C)NC(=O)N[C@H]1C=C[C@@H](CC(=O)NCCN2CCCC2)O[C@H]1CO`, the cytotoxicity call was “inactive”.

For `COc1ccc2c3c([nH]c2c1)[C@H](CO)N(C[C@]13CCN(CCc2ccccc2)CC1)C(=O)CN1CCOCC1`, the cytotoxicity call is “inactive”.

`Cc1ccc(S(=O)(=O)Nc2ccc3c(c2)C(=O)N([C@H](C)CO)C[C@@H](C)[C@H](CN(C)Cc2ccc(Oc4ccccc4)cc2)O3)cc1`: the cytotoxicity call was “active”.

For `C[C@@H]1CN([C@H](C)CO)C(=O)c2cc(NC(=O)Nc3ccccc3)ccc2O[C@H]1CN(C)Cc1ccc(Cl)c(Cl)c1`, the cytotoxicity call was “inactive”.

Consider `Cc1ccc(S(=O)(=O)Nc2ccc3c(c2)C(=O)N([C@H](C)CO)C[C@H](C)[C@H](CN(C)Cc2ccc(C(F)(F)F)cc2)O3)cc1`, for which the cytotoxicity call was “inactive”.

On to `C[C@H]1[C@H](C)CC[C@]2(C(=O)O[C@@H]3O[C@H](CO[C@@H]4O[C@H](CO)[C@@H](O[C@@H]5O[C@@H](C)[C@H](O)[C@@H](O)[C@H]5O)[C@H](O)[C@H]4O)[C@@H](O)[C@H](O)[C@H]3O)CC[C@]3(C)C(=CC[C@@H]4[C@@]5(C)C[C@@H](O)[C@H](O)[C@@](C)(CO)[C@@H]5[C@H](O)C[C@]43C)[C@H]12`, for which the cytotoxicity call was “inactive”.

For `C[C@H](CO)N1C[C@H](C)[C@H](CN(C)C(=O)Nc2ccc3c(c2)OCO3)Oc2ccc(NC(=O)Nc3ccc(C(F)(F)F)cc3)cc2C1=O`, the cytotoxicity call was “inactive”.

For the molecule `COc1ccc(NC(=O)Nc2ccc3c(c2)C(=O)N([C@@H](C)CO)C[C@H](C)[C@@H](CN(C)Cc2ccc(C(F)(F)F)cc2)OCCCC[C@H](C)O3)cc1`, the cytotoxicity call was “inactive”.

For `CC(C)(C)OC(=O)NCCOCCOCCOc1ccc(N(C(=O)CCl)[C@@H](C(=O)NCCc2ccccc2)c2cccs2)cc1Cl`, the cytotoxicity call was “active”.

Take `C[C@@H]1CN([C@@H](C)CO)C(=O)Cc2cc(NC(=O)Cc3cn(C)c4ccccc34)ccc2O[C@H]1CN(C)Cc1ccc(-c2ccccc2)cc1`: the cytotoxicity call is “inactive”.

Consider `CC(C)(C)S(=O)N1Cc2cc(C(=O)NCc3ccc4c(c3)OCO4)nc(-c3cccc(C#CCC4CCCC4)c3)c2[C@H]1CCO` (stereo not given in full), for which the cytotoxicity call was “inactive”.

`C[C@H](CO)N1C[C@H](C)[C@@H](CN(C)Cc2ccc(-c3ccccc3)cc2)Oc2ccc(NC(=O)Nc3ccccc3)cc2CC1=O`: the cytotoxicity call is “inactive”.

In the case of `COc1ccc(C#Cc2cnc3c(c2)C(=O)N([C@H](C)CO)C[C@H](C)[C@@H](CN(C)C(=O)CC2CC2)O3)cc1`, the cytotoxicity call is “inactive”.

Consider `COc1cc(N2CCC(N)CC2)ccc1Nc1ncc(Cl)c(-c2c[nH]c3ccccc23)n1`, for which the cytotoxicity call is “active”.

Consider `C[C@@H]1CCCCO[C@H](CN(C)CC2CCCCC2)[C@H](C)CN([C@H](C)CO)C(=O)c2cc(NC(=O)Nc3cccc4ccccc34)ccc2O1`, for which the cytotoxicity call was “active”.

In the case of `COc1ccc(S(=O)(=O)Nc2ccc3c(c2)C(=O)N([C@@H](C)CO)C[C@H](C)[C@H](CN(C)Cc2ccc(Cl)c(Cl)c2)O3)cc1`, the cytotoxicity call was “inactive”.

As to `C[C@@H]1CCCCO[C@H](CN(C)Cc2ccc(Cl)c(Cl)c2)[C@@H](C)CN([C@H](C)CO)C(=O)c2cc(NC(=O)c3ccccc3)ccc2O1`, the cytotoxicity call was “inactive”.

As for `CC(C)n1c(C=CC(O)CC(O)CC(=O)[O-])c(-c2ccc(F)cc2)c2ccccc21.[Na+]` (stereo not given), the cytotoxicity call was “inactive”.

For `COc1ccc(S(=O)(=O)Nc2ccc3c(c2)C(=O)N([C@@H](C)CO)C[C@@H](C)[C@@H](CN(C)Cc2ccc(C(=O)O)cc2)OCCCC[C@H](C)O3)cc1`, the cytotoxicity call was “inactive”.

Regarding `C[C@H](CO)N1C[C@H](C)[C@@H](CN(C)Cc2ccccc2)OCc2ccccc2-c2c(n(C)c3ccccc23)C1=O`, the cytotoxicity call is “inactive”.

For the molecule `CCCCCCCCCCCCCCCCOCCCOP(=O)(O)CO[C@H](CO)Cn1ccc(N)nc1=O`, the cytotoxicity call is “inactive”.

Take `C[C@H](CO)N1C[C@H](C)[C@@H](CN(C)S(=O)(=O)c2ccc(Cl)cc2)OCc2cn(nn2)CCCC1=O`: the cytotoxicity call was “inactive”.

For the molecule `Clc1cccn2nnnc12`, the cytotoxicity call is “inactive”.

On to `C[C@@H]1CCCCO[C@@H](CN(C)C(=O)Cc2ccccc2)[C@@H](C)CN([C@@H](C)CO)C(=O)c2cc(NS(=O)(=O)c3ccc(F)cc3)ccc2O1`, for which the cytotoxicity call was “inactive”.

For the molecule `COc1ccc(C#Cc2cnc3c(c2)C(=O)N([C@@H](C)CO)C[C@@H](C)[C@H](CN(C)C(=O)CN(C)C)O3)cc1`, the cytotoxicity call is “inactive”.

On to `CC(C)Cn1c(=O)n(C)c(=O)c2[nH]cnc21`, for which the cytotoxicity call is “inactive”.

Turning to `C[C@@H]1CCCCO[C@@H](CN(C)C(=O)C2CCCCC2)[C@@H](C)CN([C@@H](C)CO)C(=O)c2cc(NC(=O)CCC(F)(F)F)ccc2O1`, the cytotoxicity call was “inactive”.

For the molecule `CN1C(=O)c2cc(NS(=O)(=O)c3cccc(F)c3)ccc2OC[C@H]2O[C@H](CC(=O)NCCN3CCCCC3)CC[C@@H]21`, the cytotoxicity call was “inactive”.

Consider `COCC(=O)Nc1ccc2c(c1)CC(=O)N2`, for which the cytotoxicity call is “inactive”.

On to `Cc1ccc(S(=O)(=O)Nc2ccc3c(c2)C(=O)N([C@H](C)CO)C[C@@H](C)[C@H](CN(C)C(=O)Nc2ccc(F)cc2)OCCCC[C@@H](C)O3)cc1`, for which the cytotoxicity call was “active”.

Turning to `CC[C@@H]1COCCC(=O)N1`, the cytotoxicity call is “inactive”.

Regarding `CN1C(=O)COc2cc(N)ccc21`, the cytotoxicity call was “inactive”.

`C[C@@H]1CN([C@@H](C)CO)C(=O)c2cc(NC(=O)CCCN(C)C)ccc2O[C@@H](C)CCCCO[C@@H]1CN(C)CC1CCCCC1`: the cytotoxicity call was “inactive”.

On to `COc1cccc(NC(=O)N(C)C[C@H]2Oc3cc(C#Cc4ccncc4)ccc3S(=O)(=O)N([C@@H](C)CO)C[C@@H]2C)c1`, for which the cytotoxicity call is “active”.
